Shown are actives, neighbours in structure and some others; about 6% of the full set was active somewhere.
D1 potentiator: potentiators of human D1 dopamine receptor; P21728; 0.036% of 360,000 active; HEK293 TREx D1 cells, calcium flux, dopamine EC20 potentiation; potentiation, % at 10 µM; in the data active = potentiation above about 30%; note: 0% is about no effect
Target sequence (P21728 whole entry, looked up): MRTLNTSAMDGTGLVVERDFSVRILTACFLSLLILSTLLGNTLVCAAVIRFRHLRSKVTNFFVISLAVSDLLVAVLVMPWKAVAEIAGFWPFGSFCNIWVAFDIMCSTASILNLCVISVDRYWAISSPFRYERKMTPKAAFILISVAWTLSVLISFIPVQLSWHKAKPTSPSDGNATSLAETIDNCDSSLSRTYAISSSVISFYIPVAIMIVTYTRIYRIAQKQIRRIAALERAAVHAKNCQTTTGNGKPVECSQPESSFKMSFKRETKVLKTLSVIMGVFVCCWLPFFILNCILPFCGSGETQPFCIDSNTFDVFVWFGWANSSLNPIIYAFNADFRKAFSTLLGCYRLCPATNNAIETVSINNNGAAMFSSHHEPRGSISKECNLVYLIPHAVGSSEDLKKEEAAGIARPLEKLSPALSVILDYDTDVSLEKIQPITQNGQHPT
D1 antagonist: human D1 dopamine receptor antagonism | P21728 | HEK293 TREx D1 cells, calcium flux, dopamine EC80; active compounds read low | activity change, negative = inhibition, % at 10 µM | 3.2% of 360,000 active; in the data active = activity change below about -30%; note: % is set by controls: 0 for no effect and ±100 for the full control effect
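HEK293 T-REx cells expressing inducible, force-coupled D1 receptor; no-wash Ca dye, 30–90 min RT. Cmpd → 180 s read at 1 Hz → EC80 DA → 180 s read.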
D1 agonist: human D1 receptor agonism; P21728; HEK293 T-REx D1 cells, calcium flux, agonist mode; activation, % at 2 µM; 1% of 360,000 active; in the data active = activation above about 30%; note: 0% is about no effect
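Inducible HEK293 T-REx D1 cells, force-coupled to calcium signalling, were plated at 4000 cells/well with tetracycline and held overnight at 30 C. After no-wash calcium dye loading, compound-evoked calcium rise over 180 s flagged agonists.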
DRD3 antagonist: antagonists of human D3 dopamine receptor | P35462 | D3R cells, DiscoveRx beta-arrestin luminescence, antagonist mode; active compounds read low | max response, negative = inhibition, % | 2.5% of 360,000 active | AID 652054; in the data active = max response below about -50%; inconclusive = no clear call, values can overlap the other calls; note: % is set by controls: 0 for no effect and ±100 for the full control effect
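Cells expressing the human receptor were seeded at 1500 cells/well, incubated overnight at 37 degrees C in 5% CO2, then exposed to library compounds with dopamine controls for 90 minutes at 37 degrees C before luminescent detection.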
D3 ag: agonists of human D3 dopamine receptor. AID 652048. P35462. D3R DiscoveRx beta-arrestin cells, luminescence, 90 min. 0.58% of 410,000 active. max activation, %; in the data active = max activation above about 30%; note: 0% is about no effect
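Cells at 1500/well, incubated overnight, then treated with pinned compounds (dopamine as control) for 90 min at 37 degrees C. DiscoveRx reagent added for 30 - 60 minutes at room temperature; luminescence read.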
* = called active by the depositor; ? = inconclusive; . = not tested or not shown.

SMILES	D1 potentiator	D1 antagonist	D1 agonist	DRD3 antagonist	D3 ag
O=C(CCCc1nc(-c2ccc(Cl)cc2)no1)N1CCOCC1	-6	-41*	2	-12	-16
O=C(NC(=S)Nc1ccccc1Cl)C1CC1	17	3	1	?	6
COC(=O)[C@@]1(Cc2ccccc2)[C@@H]2C(=CC(=O)[C@H]2CC(=O)C(=O)N(C)C)CN1C(=O)c1ccccc1	-2	18	-1	-51*	-20
CN1CCN(c2ccc(C(F)(F)F)cc2NC(=O)Nc2ccccc2)CC1	-6	-7	73*	-3	-6
CCC(=O)Nc1sc2c(c1C(N)=O)CCN(C(C)=O)C2	-6	-13	2	?	2
CC1C/C(=C/c2ccncc2)C(=O)/C(=C/c2ccncc2)C1 (centres undefined)	-3	-32*	6	-14	-6
CCCCC(C(=O)O)C(C)CC(=O)Nc1ccn(-c2ccccc2)n1 (centres undefined)	-4	-59*	2	16	7
CSc1nc(N)nc(SCC(=O)Nc2ccc(Cl)cc2)c1C#N	2	-8	-1	?	-13
Cc1ccc(C)c(N2CCN(CCCNC(=O)Cn3cc4c(n3)CCCCC4)CC2)c1	-5	-12	33*	-96*	-13
Cc1cc(F)ccc1S(=O)(=O)N1CCCOC1CNC(=O)C(=O)NCCc1ccccc1 (centres undefined)	-5	-34*	3	13	3
CCCC(=O)N1c2nc(C(C)C)nn2C2(CCCCC2)[C@@H]2CCCC[C@@H]21	2	27	1	.	-4
CC/C(=N/Nc1cccc(Cl)c1)c1cnnc(SC)n1	-10	-37*	1	-25	-17
CCOc1ccc(OCC)c(NC(=O)CCc2c(C)nc3c(c2C)c(=O)n(C)c(=O)n3C)c1	0	-2	0	.	0
COc1ccc(OC)c(NC(=O)c2c(N3CCCC3=O)c3cc(OC)ccc3n2C)c1	0	-2	-1	.	4
COCCCNC(=O)C1CCN(c2nc3ccc(C)cc3[nH]2)CC1	-2	-55*	2	.	3
COc1cc(NC(=O)C2=CC(c3ccc(F)cc3)=NS(=O)(=O)N2C)cc(OC)c1OC	-4	-4	7	.	-3
O=C(Oc1ccccc1)c1ccc(COC(=O)c2cnccn2)cc1	-8	-14	7	-106*	-2
CCOc1cc(/C=C2/SC(=S)N(CC3CCCO3)C2=O)ccc1O (centres undefined)	7	2	68*	-64*	-2
O=C(c1cnc2sccn2c1=O)N1CCc2ccccc2C1	1	-7	2	-96*	-19
CCCCCCSc1cc(-c2nc3cc(C)ccn3c2NCCCC)ccc1OC	6	25	4	54	-26
CNC(=O)c1c[nH]c2ccc(S(=O)(=O)Nc3cccc(SC)c3)cc2c1=O	2	-86*	3	-19	2
COc1ccc(N2Cc3ccccc3C2=O)cc1	-7	-3	1	-8	0
COc1cccc(N/C(SCc2ccccc2F)=C(/C#N)C(=O)NCc2cccs2)c1	-3	-40*	34*	-22	-5
CCOC(=O)c1c(C)oc2c1c(C=NCc1ccccn1)c(O)c1ccccc12	-1	14	10	-105*	0
O=C(O)CN(CCO)CCN(CC(=O)O)CC(=O)O	-3	-1	3	.	.
SMILES	D1 potentiator	D1 antagonist	D1 agonist	DRD3 antagonist	D3 ag
CC(C)Oc1ccc2c(=O)c(-c3ccccc3)coc2c1	-2	-18	2	-11	11
NC(=O)c1ccccc1NC(=S)NC(=O)CCc1ccccc1	1	-74*	3	?	-14
CS/C(N)=N/N=C/c1ccc2c(c1)OCO2	0	-2	3	12	4
Cc1[nH]n(-c2ccccc2)c(=S)c1C=Nc1cccc([N+](=O)[O-])c1	1	5	2	-100*	-5
Cc1cc(C)cc(NCc2cc(=O)oc3cc(-c4ccccc4)c(O)cc23)c1	-2	-4	1	8	-1
N#Cc1c(C(F)(F)F)cc(-c2cccs2)nc1SCC(=O)Nc1cccc(C(F)(F)F)c1	3	-5	68*	.	0
CSc1ccc2c(c1)N(CCC1CCCCN1C)c1ccccc1S2 (centres undefined)	-4	-87*	40*	-89*	-82

Compound activity (PubChem)
